40 molecules from PubChem BioAssay can be followed below.

The structures appear in SMILES notation. Values without a mark were called inactive. The source made the active and inactive calls. Rule as the data show it: active = inhibition above about 28%; inactive = the rest.

This experiment is described as follows: StAR promoter reporter inhibitors, counter-screen for LRH-1 inverse agonist project, cell-based, luminescence, high throughput (AID 651611). Particulars: StAR promoter luciferase reporter counterscreen, at 3.6 µM, hits give high values. A general note: Counterscreens check selectivity or assay interference.
The term inhibition denotes the change of the read-out against control, counted positive when it falls. `Cc1ccc(/C=C2\SC(=S)N(c3c(C)n(C)n(-c4ccccc4)c3=O)C2=O)cc1`: the inhibition is 9.85%.
Under `O=C(COc1ccc2ccc(=O)oc2c1)Nc1ccc(N2CCOCC2)cc1` stands 13.3%; under `Cc1nn(Cc2ccc(Cl)cc2)c(C)c1NC(=O)c1cc(C(C)C)on1`, 16.2%.
In the case of `Oc1cccc(Nc2nc(-c3ccccc3Cl)nc3ccccc23)c1` it was 9.52%.
In the case of `CCC(c1nnnn1-c1c(C)cccc1C)N1CCN(c2ccc(C(F)(F)F)cc2[N+](=O)[O-])CC1` (stereo not given) it was 7.27%; in that of `CCC(=O)N1CCN(c2cc(NCC3CCCO3)c(F)cc2[N+](=O)[O-])CC1` (stereo not given), 9.58%; in that of `O=C(NNc1ccccc1)C(=O)NNS(=O)(=O)c1ccc([N+](=O)[O-])cc1`, 1.65%.
Regarding `Cc1ccc(Cn2cnc3ccccc32)cc1C`, the inhibition was 2.29%.
Under `O=C(CN1C(=O)NC2(CCOc3ccccc32)C1=O)Nc1cccc([N+](=O)[O-])c1` (stereo not given) stands 13.7%.
Under `Cc1c(Cl)cccc1NC(=O)CS(=O)(=O)c1ccccc1` stands 13.4%.
Under `NNC(=O)C(Cc1ccc(O)cc1)N1Cc2ccccc2C1=O` (stereo not given) stands -1.94%; under `CNC(=S)N/N=C/c1cn(Cc2ccc(C)cc2)c2ccccc12`, 2.35%.
With `Cc1ccsc1CNc1ncnc2ccc(-c3c(C)noc3C)cc12`, the inhibition is 54.5% (active).
Under `N#Cc1c2ccc([N+](=O)[O-])cc2[n+]([O-])n1-c1ccccc1` stands 58.2% (active); under `O=[N+]([O-])c1ccc(N2CCN(Cc3ccccc3)CC2)c2c1no[n+]2[O-]`, 63.5% (active).
Regarding `Cc1sc2ncnc(NCC(O)c3ccc([N+](=O)[O-])cc3)c2c1C` (stereo not given), the inhibition was 15.4%.
In the case of `COc1ccc(NC(=O)CSc2ncnc3[nH]ncc23)cc1` it was 7.25%; in that of `CN(CC(=O)Nc1ccc(N2CCOCC2)cc1)CC(=O)Nc1ccc(N2CCOCC2)cc1`, 4.02%.
Under `CCOc1ccc(NC(=O)Cn2cc(C(C)=O)c3ccccc32)cc1` stands 22.7%.
In the case of `O=C(CSc1nccc(=O)[nH]1)Nc1ccc(N2CCOCC2)cc1` it was 4.42%; in that of `N#CCSc1ccccc1NC(=O)CN1C(=O)C2CC=CCC2C1=O` (stereo not given), 10.9%.
`CS(=O)(=O)N1CCN(c2ccc(NC(=O)CSc3nnc(-c4ccco4)o3)cc2)CC1`: the inhibition is 4.74%.
Under `COc1cc(-c2cc(C(=O)Nc3ccncc3)c3ccccc3n2)cc(OC)c1OC` stands 28.4% (active).
Under `COc1cc2nc(/C=C/c3cc(OC)c(OC)c(OC)c3)sc2cc1SC` stands 35.7% (active); under `Cn1c(=O)n(C)c2cc(NC(=O)CCl)ccc21`, 60.5% (active); under `Cn1c(=O)c2c(nc(CN3CCOCC3)n2CC(=O)c2ccccc2)n(C)c1=O`, -4.41%.
Under `Cc1cc(/C=N/n2cnnc2)c(C)n1-c1ccc(OCc2ccc(Cl)cc2)cc1` stands -11%; under `O=C(NCc1cccnc1)c1cccc2c1C(=O)N(C1CCCCC1)C2`, 12.8%.
Regarding `Cc1cccc(NC(=O)CSc2ccc(-c3ccco3)nn2)c1C`, the inhibition is 4.66%.
In the case of `O=C(N/N=C/c1ccc(Sc2ccccn2)o1)c1cccc([N+](=O)[O-])c1` it was -2.81%; in that of `Cc1cc(C)nc(NC(=O)c2ccc([N+](=O)[O-])o2)n1`, 17.2%.
Under `O=C(Nc1cccc(NC(=O)c2ccc([N+](=O)[O-])o2)c1)c1ccco1` stands 23.5%; under `CCCCc1c(O)nc(SCC(=O)Nc2ccc3c(c2)CCC3)[nH]c1=O`, 6.25%; under `CN(Cc1cccs1)c1nc(-c2cccnc2)nc2ccccc12`, 9.82%.
In the case of `Cc1cc(O)c(NC(=O)c2cc([N+](=O)[O-])ccc2Cl)cc1C` it was 35% (active); in that of `O=C(NNc1ccc([N+](=O)[O-])cc1[N+](=O)[O-])c1ccco1`, 12.4%.
Regarding `Cc1ccc(-n2c(SCC(=O)NCc3ccco3)nc3sc4c(c3c2=O)CC(C)(C)SC4)cc1`, the inhibition was 17.6%.
Turning to `S=C(Nc1cccnc1)Nc1cccc2cnccc12`, the inhibition was 9.29%.
In the case of `O=C(COC(=O)c1ccc(Br)o1)Nc1ccc2c(c1)OCCO2` it was 22%.
Take `Cc1cc(OCC(=O)Nc2ccc(OCc3ccccc3)cc2)nc(C(C)C)n1`: the inhibition is -0.66%.
